Assay results taken from PubChem BioAssay (NCI).
The panel holds about 83,000 compounds, 20% with a hit somewhere; the sample as a whole holds those more often.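 Plates (96-well) were seeded with cells, treated with compound at one concentration, and incubated for 48 hours before percent growth was determined.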 Values without a mark were called inactive. Calls of active or inactive are those of the source.

What follows are compounds tested on SK-OV-3 ovarian (assay: NCI-60 one-dose screen, 48 h (100 = growth as untreated, 0 = no growth, -100 = all killed)). Conditions: 10 µM unless noted.
Protocol: Growth inhibition of the SK-OV-3 human tumor cell line is measured as a screen for anti-cancer activity. Cells are grown in 96 well plates and exposed to the test compound for 48 hours. Compounds are tested at a single concentration, which is 10^-5 M for most compounds. The reported endpoint is percent growth (GI% or GIPRCNT), where numbers from 0 - 100% represent growth inhibition, and numbers from -100% - 0 represent cell death. For example, a value of 40 represents 60% growth inhibition. A value of 0 means no net growth occurred over the course of the experiment. A value of -40 indicates 40% of cells at the beginning of the experiment died by the end of the experiment. A value of -100 means all cells are dead at the end of the experiment.
NCI-60 Human Tumor Cell Lines Screen was performed using the standard one-dose NCI protocol, which is described in more detail at https://dtp.cancer.gov/discovery_development/nci-60/default.htm.
Compounds with GIPRCNT values below 10 were considered active. Activity score was based on GIPRCNT using the following formula: […]
Score is 0 for GIPRCNT values of 100 or above, 50 for GIPRCNT values of 0, and 100 for GIPRCNT values of -100.

Structure (SMILES)	growth
Cn1cc(-c2nonc2-c2cn(C)c3ccccc23)c2ccccc21	18.7%
CC(=O)N1N=C(c2ccc(Nc3nc(Nc4ccccc4)nc(Nc4ccccc4)n3)cc2)CC1c1ccccc1 (stereo not given)	95.5%
COC(=O)/C=C1/SC(=Nc2cccc(OC)c2)N(CCc2c[nH]c3ccc(O)cc23)C1=O	101%
O=C1Nc2ccc(C(=O)O)cc2/C1=N/c1nnc(Sc2ccccc2)s1	109%
O=S(=O)(NCCNc1nccc(-c2c(-c3ccc(F)c(O)c3)nc3sccn23)n1)c1ccc(O)cc1	53.7%
NS(=O)(=O)c1ccccc1NC(=O)Nc1nc2ccccc2s1	97.3%
N#Cc1c(-c2ccc(Cl)cc2)nc(NN2C(=O)c3ccccc3C2=O)nc1N1CCOCC1	106%
O=S(=O)(NCCNc1nccc(-c2c(-c3ccc(F)c(O)c3)nc3occn23)n1)c1ccc(Cl)cc1	87.1%
Nc1ncnc2c1N=C(c1ccc(Br)cc1)CC(c1cccc(Nc3ccnc4cc(C(F)(F)F)ccc34)c1)N2 (stereo not given)	45.7%
Cn1cc(C(=O)c2nc(-c3c[nH]c4ccccc34)no2)c2cc(F)ccc21	43.3%
COc1ccc(C(=O)c2cc3c(N)c(C(=O)Nc4ccc(C)cc4)sc3nc2C)cc1	35.3%
O=S(=O)(NCCCNc1nccc(-c2c(-c3ccc(F)c(O)c3)nc3occn23)n1)c1ccc(Cl)cc1	64.4%
O=C1Nc2ccccc2/C1=C/c1cccn1CCCCn1c2ccccc2c(=O)c2ccccc21	94.6%
Cc1cc(=O)oc2cc(OCc3nn4c(Nc5nc6ccccc6s5)c(-c5ccccc5)nc4s3)ccc12	92%
COc1ccc(C(C)=O)cc1S(=O)(=O)Nc1c(N)nc(SC)[nH]c1=O	124%
C=CCn1c(C)nc2ccc(Nc3nc(Nc4ccc5nc(C)n(CC=C)c5c4)c4ccccc4n3)cc21	-63.7% (active)
COc1ccc(Nc2nc(-c3cc(O)c(C)c(C)c3O)cs2)cc1	71.3%
CN1CCN(c2cc(Nc3cc(C4CC4)[nH]n3)nc(Nc3ccc(CC(=O)NCc4cccc(F)c4)cc3)n2)CC1	24%
CCOC(=O)NC(C)C	117%
CCOC(=O)c1cc(C(=O)c2cc(OC)c(OC)c(OC)c2)n2ncccc12	26.4%

Structure (SMILES)	growth
N#CC1=C(N)Oc2c(ccc3ccccc23)C1c1ccccc1 (stereo not given)	12.7%
O=C(NNC(=O)c1ccc(NC(=O)c2ccccn2)cc1)Nc1ccc([N+](=O)[O-])cc1	106%
Nc1n[nH]c2ccc([C@H]3[C@@H]4C5CCC(C5)[C@@H]4c4c(ccc5[nH]ncc45)N3S(=O)(=O)C3CC3)cc12 (stereo not given in full)	52.7%
COc1ccc2c(c1)c(-c1nc(-c3c[nH]c4ccncc34)cs1)cn2C	106%
O=C(NCc1ccc(Cl)cc1Cl)C1CCC(=O)N1c1cccs1 (stereo not given)	89.6%
COC1/C=C/OC2(C)Oc3c(C)c(O)c4c(O)c(c(/C=N/Nc5ccc([N+](=O)[O-])cc5[N+](=O)[O-])c(O)c4c3C2=O)NC(=O)C(C)=C/C=C/C(C)C(O)C(C)C(O)C(C)C(OC(C)=O)C1C (stereo not given)	112%
Clc1ccc(/C=N\N=C\c2ccc(Cl)c(Cl)c2)cc1Cl	87.4%
COc1ccc(/C=C/C(=O)c2cccc(OCCCCOc3cccc(C(=O)/C=C/c4ccc(OC)c(OC)c4)c3)c2)cc1OC	89.6%
Fc1cccc(Oc2ccc(Nc3ncnc4ccc(OCCCN5CCOCC5)cc34)cc2Cl)c1	7.14% (active)
Fc1ccc(CNc2c3ccccc3nc3ccccc23)c(F)c1	59.8%
CCn1c(SCC(=O)N/N=C(\C)c2ccc(Cl)cc2)nc2c1c(=O)n(C)c(=O)n2C	109%
Cn1ccnc1C(=O)/C=C/c1ccc(C(=O)Nc2ccccc2O)cc1	54.7%
C#CCNC(=O)[C@H](CC)[C@H]1CC[C@H](C)[C@H]([C@@H](C)[C@H](O)[C@H](C)C(=O)[C@H](CC)C2O[C@]3(C=CC(=O)[C@]4(CC[C@@](C)([C@H]5CC[C@](O)(CC)[C@H](C)O5)O4)O3)[C@H](C)C[C@@H]2C)O1 (stereo not given in full)	68.2%
O=C1/C(=C/c2ccc([N+](=O)[O-])cc2)COc2ccc(O)cc21	113%
c1ccc(-c2oc(-c3ccccc3)c(CN3CCCCC3)c2CN2CCCCC2)cc1	52.3%
CCSc1nc2scc(C)c2c(=O)[nH]1	98.5%
COc1ccc(-c2nc3cc(C(=O)NCc4ccccc4)ccc3n2C2CCCCC2)cc1	102%
CC(C)(C)CC(C)(C)NC(=O)Nc1ncccc1OCc1ccccc1	104%
O=C(NCCCl)Nc1ncccc1OCc1ccccc1	114%
Cc1cc(=O)n(C(=O)Nc2ccccc2Cl)c2cc(O)ccc12	95%
